# Compounds with a hit are over-represented: about 5% of the library has one in this group of screens.
# ALR inh: inhibitors of human ALR sulfhydryl oxidase, primary screen, biochemical, H2O2 detection, HRP-luminol luminescence, single point; FAD-linked sulfhydryl oxidase ALR (Homo sapiens), P55789; inhibition, % (test concentration not listed); purified ALR, DTT oxidation; AID 485317, 2010; actives 3.8% (n = 290,000);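 active = mean replicate inhibition above about 79%, with every replicate also reaching it, limit read from the data; inconclusive = only one of the two criteria met; inactive = mean below limit and not every replicate reaching it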
# PREPL inhibitor: PREPL enzyme inhibitors, primary screen, biochemical, fluorescence polarization | Prolyl endopeptidase-like (Homo sapiens), Q4J6C6 | recombinant PREPL, fluorescence polarization activity-based probe | inhibition, % at 5.96 µM | actives 0.68% (n = 320,000); in the data active = inhibition above about 43%;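 also: 0% = enzyme with DMSO and 100% = wells lacking enzyme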
# Target sequence (Q4J6C6 whole entry, looked up): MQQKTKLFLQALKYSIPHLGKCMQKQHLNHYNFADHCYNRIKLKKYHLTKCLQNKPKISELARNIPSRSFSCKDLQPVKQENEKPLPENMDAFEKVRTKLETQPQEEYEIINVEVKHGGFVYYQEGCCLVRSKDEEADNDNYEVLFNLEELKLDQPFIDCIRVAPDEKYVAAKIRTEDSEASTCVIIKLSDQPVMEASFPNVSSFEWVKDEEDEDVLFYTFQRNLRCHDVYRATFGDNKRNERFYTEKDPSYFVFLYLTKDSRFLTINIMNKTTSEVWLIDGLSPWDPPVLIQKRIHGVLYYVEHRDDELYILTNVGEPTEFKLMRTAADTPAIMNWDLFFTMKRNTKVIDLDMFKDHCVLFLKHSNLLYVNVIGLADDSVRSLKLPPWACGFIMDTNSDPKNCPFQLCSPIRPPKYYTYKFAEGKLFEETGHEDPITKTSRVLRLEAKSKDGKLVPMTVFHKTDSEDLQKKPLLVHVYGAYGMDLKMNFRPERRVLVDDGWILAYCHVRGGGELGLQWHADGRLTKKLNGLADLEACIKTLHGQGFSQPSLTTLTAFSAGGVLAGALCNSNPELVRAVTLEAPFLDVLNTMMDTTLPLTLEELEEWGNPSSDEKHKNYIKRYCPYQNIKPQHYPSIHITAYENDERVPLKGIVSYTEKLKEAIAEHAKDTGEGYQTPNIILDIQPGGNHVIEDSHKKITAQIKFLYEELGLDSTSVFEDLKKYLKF
# CHT PAM: CHT positive allosteric modulators, primary screen, cell-based, membrane potential dye, choline EC20. actives 0.49% (n = 310,000). B-score at 10 µM. High affinity choline transporter 1 (Homo sapiens), Q9GZV3. CHT-expressing cells; active compounds read high; LV-AA mutant CHT in HEK293 cells;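 active = initial fluorescence not abnormally high and integrated response B-score, plate-corrected, over 3 SD above library mean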
# CHT block: inhibitors of human choline transporter CHT; CHT-expressing cells, membrane potential dye, choline response; active compounds read low; B-score at 10 µM; actives 0.86% (n = 310,000); AID 488975, 2010;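 active = B-score over 3 SD under the library average, and starting fluorescence ratio not unusually high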;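 also: choline stimulus applied at its EC90 after an EC20 pre-addition; B-score computed on integrated fluorescence ratio after choline addition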
# AI-2 QS mod: Vibrio harveyi AI-2 quorum sensing modulators, primary screen, JMH597 strain, luminescence/OD600 ratio. Vibrio harveyi JMH597 AI-2 luminescence/OD600 ratio, 9 h; active compounds read low; strain lacks LuxN and CqsS sensors; 0 = neutral-control median. activity change, % at 7.5 µM. actives 0.4% (n = 300,000); in the data active = activity change below about -75%, passing the limit was not always enough; inconclusive = no clear call, values can overlap the other calls;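 also: luminescence divided by OD600 gain over 9 h not by final OD600 alone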
# The depositor's hits bear a star; i = inactive; ? = inconclusive; . = no result given.
SMILES,ALR inh,PREPL inhibitor,CHT PAM,CHT block,AI-2 QS mod
O=C(NC(=S)N1CCCC1)c1cccc([N+](=O)[O-])c1,-2.3,0.2,i,i,28.7
COc1ccc(NC(=O)CN(C)C(=O)CSc2ccc3c(c2)OCCO3)cc1,98.3*,0.9,i,i,7.8
CC(C)[C@H](N)c1nnc(SCC(=O)c2ccc(Cl)cc2)o1,98.5*,1.7,i,i,35.7
Cc1cccc(NC(=S)NCCC(C)C)c1,92.0*,0.7,i,i,2.2
N#Cc1c(SCC(=O)Nc2nc3ccc(Br)cc3s2)sc2c(O)cc(=O)[nH]c12,99.0*,21.2,i,i,35.7
CCn1c(/C=C/c2ccc(O)cc2)nc2ccccc2c1=O,97.6*,19.7,i,i,2.4
c1ccc(N/N=C(\Cc2ncc[nH]2)c2ccccc2)cc1,98.7*,1.5,i,i,33.7
O=C(CSCCc1ccccn1)Nc1cccnc1Cl,8.1,4.1,i,i,12.7
COc1cc(/C=C2/C(=N)N3C(c4ccccc4)=CSC3=NC2=O)ccc1OCC(=O)O,99.1*,-12.8,i,i,14.0
Cc1ccc2nc(NC(=O)C3CCCN(S(=O)(=O)c4cnc[nH]4)C3)sc2c1 (stereo not given),43.1,2.9,i,i,34.6
CCNc1nc(NCC)nc(N/N=C/c2ccc([N+](=O)[O-])o2)n1,-38.5,13.9,i,i,-157.5*
CCOC(=O)c1cn(CC)c2cc(N3CCN(C)CC3)c(F)cc2c1=O,-5.6,-4.0,i,i,10.6
COc1ccc(CCNC(=S)Nc2cccc(C)c2)cc1,-5.9,-12.6,i,i,6.3
Cc1cc(C)nc(NC(=O)c2ccc(C)c([N+](=O)[O-])c2)n1,5.1,14.2,i,i,19.5
COc1ccc2c(c1)[C@H]1[C@H](CO2)[C@H](c2ccccc2)[C@]2(C)C(=O)N[C@@H](C)C(=O)N12,-2.9,0.5,.,.,.
CCc1cc(=O)oc2c(CN3CCCC3)c(O)c(Cl)cc12,5.1,-2.3,i,i,1.5
CCC[C@@H](CN1CCC[C@H]1CN1C(N)=NC[C@H]1CC(C)C)N1C[C@@H](Cc2ccccc2)N(CCc2ccc(Cl)c(Cl)c2)C1=N,-8.1,41.8,.,.,.
Cc1ccc(-n2nnc(-c3nccn3C)n2)cc1,1.0,2.2,i,i,29.8
CNC(=O)COC(=O)c1ccc(Cl)c(S(N)(=O)=O)c1,-13.6,6.7,i,i,-4.0
Cc1cccc(N2CCN(C(=O)CC(NC(=O)c3ccccc3Cl)c3ccccc3)CC2)c1C (stereo not given),-3.8,-2.6,i,i,27.7
COc1ccc(C2c3[nH]c4ccccc4c3C[C@H]3C(=O)N(C)CC(=O)N23)cc1OC (stereo not given in full),97.8*,-2.5,i,i,11.2
CC(C)CN1C(=O)c2ccc(C(=O)Nc3ccccc3C(=O)O)cc2C1=O,80.7*,9.5,i,i,-18.5
COc1ccc(N2CCN(C(=O)C3CCN(S(=O)(=O)c4cccs4)CC3)CC2)cc1,44.9,3.0,i,i,7.7
COc1ccc(NC(=O)CSc2ccc(NC(C)=O)cc2)cc1S(=O)(=O)N1CCCCC1,98.8*,13.7,i,i,35.0
CC(C)n1cnc2c(Nc3ccc(F)c(Cl)c3)nc(NCCO)nc21,39.4,19.5,i,-5.43*,18.6
SMILES,ALR inh,PREPL inhibitor,CHT PAM,CHT block,AI-2 QS mod
CN(C)c1ccc(/C=N/O)cc1,98.8*,6.4,i,i,-0.2
Cc1ccc(OCC(=O)NNC(=S)NC(=O)c2ccc(Br)o2)c(C)c1,98.3*,.,i,i,29.9
CCn1c2ccccc2c2cc(NC(=O)C(=O)N3CCOCC3)ccc21,91.2*,7.1,i,i,18.2
CN(CC(=O)Nc1ccccc1Cl)C(=O)COC(=O)CSc1ccc(F)cc1,5.4,4.7,i,i,20.8
O=C(/C=C/c1ccco1)Nc1cccc(C(=O)Nc2ccccc2C(=O)O)c1,95.2*,13.6,i,i,9.6
CC(C)C(=O)c1ccc(O)c(O)c1,98.9*,-4.8,i,i,8.5
COc1ccc(C(=O)c2ccc(N(C)C)cc2)c(OC)c1,96.4*,7.2,i,i,9.5
Fc1ccc(CSc2ccc(-c3ccco3)nn2)cc1,97.8*,4.9,i,i,-34.3
COc1ccc(/C=N/NC(=O)CCn2nc(C)cc2C)cc1O,77.4*,-0.3,i,i,16.5
Cc1noc(C)c1CSCC(=O)Nc1nc2c(F)cc(F)cc2s1,37.2,-4.2,.,.,.
COc1ccc(C)cc1NC(=O)CSCc1ccccc1C,9.8,9.0,i,i,-9.7
Cc1ccc(CCC(=O)Nc2ccc(Br)cc2)o1,3.0,.,i,i,-88.0*
CCN1CCN(C(C)CCc2ccccc2)CC1 (stereo not given),.,-19.2,i,i,14.1
O=C1CSC(c2cccnc2)N1c1ccc(Cl)cc1 (stereo not given),98.9*,10.6,i,i,11.9
COc1ccccc1/C=C1/C(=O)ON=C1C,97.8*,3.8,i,i,13.3
COc1cccc(-n2nnnc2SCC(=O)Nc2ccc(OC)cc2OC)c1,18.5,11.0,i,i,6.6
Cc1cc(C)c2sc(NC(=O)c3ccc([N+](=O)[O-])o3)nc2c1,-13.7,12.4,i,i,-86.1*
O=C(CNC(=O)c1cccs1)NCC(=O)OCc1c(Cl)cccc1Cl,-8.1,-8.9,i,i,35.2
CCCn1nc(C(=O)NCC2COc3ccccc3O2)c2ccccc2c1=O (stereo not given),-7.8,-15.8,.,.,.
Cc1ccccc1NC(=O)Cc1nnc(SCC(=O)NC2CCCCC2)n1C,-0.3,1.8,i,i,-3.4
CCN1c2ccccc2NC2N=C(OC)C(c3ccccc3)C21 (stereo not given),98.6*,18.5,i,i,32.8
COc1ccc(NC(=O)CSc2ccc3c(c2)OCCO3)cc1S(N)(=O)=O,-4.7,12.3,.,.,.
CCN(CC)c1ccc(/C=N/NC(=O)c2cccc(N3CCCC3=O)c2)cc1,96.6*,11.2,i,i,16.7
CCCCc1c(C)nc2ccc(C(=O)OCC)cc2c1Cl,96.8*,-0.4,i,i,5.4
O=C(c1ccco1)N(Cc1ccc(Cl)cc1)Cc1ccco1,3.3,-6.0,i,i,6.5
O=S1(=O)CCOCCN1Cc1ccc(Cl)cc1Cl,2.0,-6.9,i,i,7.2
CCNC(=O)c1sc(=S)n(-c2ccc(C)cc2)c1N,24.5,14.4,i,i,26.6

# High-throughput results deposited in PubChem by several laboratories.
